Source: PubChem BioAssay (NCATS)
Results filed as inconclusive are left out. Calls of active or inactive are those of the source. Calls come from the whole dose curve; as a rule, active = well fitted inhibition curve with a large enough effect; inconclusive = small, poorly fitted or top-dose-only effect; inactive = flat fitted curve, though single readings scatter.

target: Voltage-gated inwardly rectifying potassium channel KCNH2 (Homo sapiens) (UniProt Q12809); assay: qHTS Assay for Small Molecule Inhibitors of the Human hERG Channel Activity (AID 588834); conditions: U2OS BacMam hERG, FluxOR thallium flux fluorescence; series mostly up to 46.1 µM; activity change, negative = inhibition: at the top concentration;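 note: lower thallium flux fluorescence means stronger hERG block; nearly all actives have a fitted effect of over 50% in size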; for activity change, negative = inhibition: top concentration of the series differs between compounds
Sequence (Q12809 whole entry, looked up): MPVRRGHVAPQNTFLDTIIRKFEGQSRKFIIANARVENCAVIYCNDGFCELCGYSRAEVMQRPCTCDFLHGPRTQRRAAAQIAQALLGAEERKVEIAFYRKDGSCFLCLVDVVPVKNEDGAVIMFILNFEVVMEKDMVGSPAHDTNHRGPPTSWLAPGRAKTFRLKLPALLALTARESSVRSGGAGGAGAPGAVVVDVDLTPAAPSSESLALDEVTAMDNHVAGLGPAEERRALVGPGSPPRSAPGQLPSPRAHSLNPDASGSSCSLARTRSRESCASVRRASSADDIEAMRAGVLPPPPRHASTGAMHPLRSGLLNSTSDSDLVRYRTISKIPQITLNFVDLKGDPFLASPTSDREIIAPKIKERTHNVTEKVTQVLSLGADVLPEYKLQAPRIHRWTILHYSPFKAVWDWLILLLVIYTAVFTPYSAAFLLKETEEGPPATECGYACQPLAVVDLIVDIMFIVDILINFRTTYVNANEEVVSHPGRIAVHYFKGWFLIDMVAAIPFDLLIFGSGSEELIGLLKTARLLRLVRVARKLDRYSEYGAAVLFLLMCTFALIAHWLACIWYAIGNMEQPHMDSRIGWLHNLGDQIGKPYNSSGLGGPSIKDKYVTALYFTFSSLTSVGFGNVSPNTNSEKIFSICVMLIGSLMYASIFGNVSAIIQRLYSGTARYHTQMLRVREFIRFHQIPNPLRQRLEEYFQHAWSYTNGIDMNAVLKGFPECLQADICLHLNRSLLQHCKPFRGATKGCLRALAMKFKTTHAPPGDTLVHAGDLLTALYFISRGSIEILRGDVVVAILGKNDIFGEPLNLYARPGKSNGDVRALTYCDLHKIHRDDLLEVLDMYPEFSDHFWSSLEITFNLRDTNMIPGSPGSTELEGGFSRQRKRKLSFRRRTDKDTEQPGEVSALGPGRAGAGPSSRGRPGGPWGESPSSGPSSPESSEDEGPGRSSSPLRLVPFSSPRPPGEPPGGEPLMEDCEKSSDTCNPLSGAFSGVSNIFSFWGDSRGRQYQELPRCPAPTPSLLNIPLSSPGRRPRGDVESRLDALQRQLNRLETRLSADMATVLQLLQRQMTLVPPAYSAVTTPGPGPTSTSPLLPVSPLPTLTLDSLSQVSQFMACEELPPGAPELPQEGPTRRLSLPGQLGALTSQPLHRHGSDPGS
Outline: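 Concentration-response qHTS measuring drop in thallium-sensitive dye signal. U2OS cells carrying BacMam hERG; compound exposure ~10 min, then stimulation buffer and 2 min read at 1 sec intervals.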
% is set by controls: 0 for no effect and ±100 for the full control effect; potency is the fitted concentration of half-maximal effect.

SMILES	activity change, negative = inhibition	Potency
NCC(CP(=O)(O)O)c1ccc(Cl)cc1 (stereo not drawn)	18.7% (inactive)	–
Oc1ccc2c3c1O[C@H]1[C@@H](O)CC[C@@]4(O)[C@@H](C2)N(CC2CCC2)CC[C@]314	-1.89% (inactive)	–
C[C@@H](Cc1ccccc1)N(C)C	12.5% (inactive)	–
COc1ccc2[nH]c3c(c2c1)CCNC3	-12.9% (inactive)	–
CN1CCc2cccc(Cl)c2CC1	0.614% (inactive)	–
NC(C(=O)O)c1cc(=O)[nH]o1 (stereo not drawn)	7.78% (inactive)	–
C[C@]12CC[C@H](O)C[C@H]1CC[C@@H]1[C@@H]2CC[C@]2(C)[C@@H](c3ccc(=O)oc3)C[C@H]3O[C@]132	-1.56% (inactive)	–
C[C@@H](CO)NC(=O)[C@@H]1C=C2c3cccc4[nH]cc(c34)C[C@H]2N(C)C1	2.58% (inactive)	–
COc1ccc2c(c1)C13CCCCC1C(C2)N(C)CC3 (stereo not drawn)	-27.6% (inactive)	–
C[C@]12CC[C@H]3[C@@H](CC[C@@]45O[C@@H]4C(O)=C(C#N)C[C@]35C)[C@@H]1CC[C@@H]2O	17.6% (inactive)	–
NCCc1c[nH]c2ccc(C(N)=O)cc12	4.18% (inactive)	–
CN(C)CCCCCCN(C)C (tested in a mixture with another compound)	15.1% (inactive)	–
CC(N)c1cccc(Cl)c1Cl (stereo not drawn)	-11.1% (inactive)	–
C=CC[C@]1(O)CC[C@H]2[C@@H]3CCC4=CCCC[C@@H]4[C@H]3CC[C@@]21C	-15.7% (inactive)	–
NCC(O)c1cc(O)c(O)cc1F (stereo not drawn)	-8.63% (inactive)	–
Cc1o[nH]c(=O)c1CC(N)C(=O)O (stereo not drawn)	19.3% (inactive)	–
COC(=O)N1CCN(C(=O)Cc2ccc(Cl)c(Cl)c2)C(CN2CCCC2)C1 (stereo not drawn)	–	11.2 µM (active)
CC(=O)c1c(O)c(C)c(O)c(Cc2c(O)c3c(c(C(=O)/C=C/c4ccccc4)c2O)OC(C)(C)C=C3)c1O	-5.95% (inactive)	–
